{"source": "PubChem BioAssay", "note": "Records with an inconclusive call do not appear. Activity calls are given as the source filed them. The limit is not given here; nearly all actives have AC50 up to about 26 µM."}
{"experiment": "viability loss in pontine glioma line – cell-based, SU-DIPG-XVII, MIPE5.0, CellTiter-Glo, qHTS, dose response (AID 1347060);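 as to AC50: cells exposed to compound for 48 hours before viability readout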", "details": "CellTiter-Glo ATP luminescence"}
{"molecule": "COc1ccc(-c2ccc3c(N4CCOCC4)nc(N4C[C@@H](C)O[C@@H](C)C4)nc3n2)cc1CO", "AC50": "3.72 µM (active)"}
{"molecule": "CC(C)c1cc(C(C)C)c(CC(=O)NS(=O)(=O)Oc2c(C(C)C)cccc2C(C)C)c(C(C)C)c1", "AC50": "10.5 µM (active)"}
{"molecule": "CN1N=C(N)c2cn([C@@H]3O[C@H](COP(=O)(O)O)[C@@H](O)[C@H]3O)c3ncnc1c23", "AC50": "0.417 µM (active)"}
{"molecule": "Clc1ccc(COC(Cn2ccnc2)c2ccc(Cl)cc2Cl)c(Cl)c1", "note": "(stereo unspecified)", "AC50": "26.3 µM (active)"}
{"molecule": "COc1cc(C)c(Sc2cnc(NC(=O)c3ccc(CNC(C)C(C)C)cc3)s2)cc1C(=O)N1CCN(C(C)=O)CC1", "note": "(stereo unspecified)", "AC50": "14.8 µM (active)"}
{"molecule": "COc1cc(F)c(C(C)C)cc1-c1ccc(C(F)(F)F)cc1CN1C(=O)O[C@H](c2cc(C(F)(F)F)cc(C(F)(F)F)c2)[C@@H]1C", "outcome": "inactive"}
{"molecule": "CC1(C)CNc2cc(NC(=O)c3cccnc3NCc3ccncc3)ccc21", "AC50": "20.9 µM (active)"}
{"molecule": "CCOc1cc2ncc(C#N)c(Nc3ccc(OCc4ccccn4)c(Cl)c3)c2cc1NC(=O)/C=C/CN(C)C", "AC50": "14.8 µM (active)"}
{"molecule": "CC[C@@]1([C@@H]2O[C@@H]([C@H]3O[C@@](O)(CO)[C@H](C)C[C@@H]3C)C[C@@H]2C)CC[C@H]([C@]2(C)CC[C@]3(C[C@H](O)[C@@H](C)[C@@H]([C@@H](C)[C@@H](OC)[C@H](C)C(=O)O)O3)O2)O1", "AC50": "0.0574 µM (active)"}
{"molecule": "CC(C)C[C@@H](N)[C@H](O)C(=O)N[C@H](C(=O)N[C@H](C(=O)N[C@@H](CC(=O)O)C(=O)O)C(C)C)C(C)C", "outcome": "inactive"}
{"molecule": "COc1c(OCCCN2CCOCC2)ccc2c3n(c(=NC(=O)c4cnc(N)nc4)nc12)CCN3", "AC50": "0.27 µM (active)"}
{"molecule": "CC(=O)O/N=C1/C(c2c(O)[nH]c3cc(Br)ccc23)=Nc2ccccc21", "AC50": "8.33 µM (active)"}
{"molecule": "CC1=C[C@@H]2[C@H]([C@@H](O)C[C@@]3(C)[C@H]2C[C@@H](C)[C@]3(O)C(=O)CO)[C@@]2(C)Cc3cnn(-c4ccccc4)c3C=C12", "AC50": "5.25 µM (active)"}
{"molecule": "COc1cc2nccc(Oc3ccc(NC(=O)Nc4cc(C)on4)c(Cl)c3)c2cc1OC", "AC50": "8.33 µM (active)"}
{"molecule": "Cc1cc(Nc2cc(CN3CCOCC3)c3nc(C)c(Cc4ccc(Cl)cc4F)n3n2)n[nH]1", "AC50": "1.32 µM (active)"}
{"molecule": "CCN(CC)CCCCNc1ncc2c(n1)N(C)C(=O)N(c1c(Cl)c(OC)cc(OC)c1Cl)C2", "AC50": "0.59 µM (active)"}
{"molecule": "CC(N[C@H]1CCCC[C@@H]1NC(=O)c1ccc(Cl)cc1)c1cccc2ccccc12", "note": "(stereo partly specified)", "AC50": "8.33 µM (active)"}
{"molecule": "N#Cc1c(NC(=O)c2cccc3ccccc23)sc2c1CCCC2", "AC50": "0.372 µM (active)"}
{"molecule": "COc1ccccc1[C@H](c1cccc2ccccc12)[C@@](C)(C#N)C(=O)N1CCC(c2cccc(C(F)(F)F)c2)CC1", "outcome": "inactive"}
{"molecule": "COc1ccc(-c2ccc3c(N4CCOC[C@@H]4C)nc(N4CCOC[C@@H]4C)nc3n2)cc1CO", "AC50": "0.209 µM (active)"}
{"molecule": "COc1cccc2cc(-c3nc(C4CCC(C(=O)O)CC4)n4ncnc(N)c34)[nH]c12", "note": "(stereo unspecified)", "AC50": "5.9 µM (active)"}
{"molecule": "Cc1cnc(NC(=O)Nc2cc(Br)c(C)cc2OC[C@@H]2CNCCO2)cn1", "AC50": "8.33 µM (active)"}
{"molecule": "CC(C)CNc1ccnc(NCc2csc(-c3ccccc3)n2)n1", "AC50": "16.6 µM (active)"}
{"molecule": "NCc1c[nH]c(=S)n1[C@H]1CCc2c(F)cc(F)cc2C1", "outcome": "inactive"}
{"molecule": "COC(=O)c1ccc2c(C(=Nc3ccc(N(C)C(=O)CN4CCN(C)CC4)cc3)c3ccccc3)c(O)[nH]c2c1", "AC50": "1.48 µM (active)"}
{"molecule": "Cc1ccc(F)c(NC(=O)Nc2ccc(-c3cccc4[nH]nc(N)c34)cc2)c1", "AC50": "14.8 µM (active)"}
